Compound activity (PubChem BioAssay)
In the library only some 10% were active in any assay of this set; here they are far more common.
HEK293 tox: Cytotoxic Profiling in HEK 293 Cell Line of Diverse Libraries Using Quantitative High-Throughput Screening; HEK 293 viability, ATP luminescence (CellTiter-Glo), 48-72 h; Potency, µM (top dose mostly 115 µM), hits mostly inhibitors; actives 6.6% (n = 94,000); AID 1345083, 2018; note: nearly all actives have a fitted effect of over 60% in size
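Cytotoxicity was scored by loss of ATP-coupled luminescence (CellTiter-Glo) in HEK 293 cells. Compound treatment ran 48 or 72 hr at 37 degree Celsius, 5% CO2, 95% humidity.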
NPR1 antag: Natriuretic polypeptide receptor (hNpr1) antagonism - Primary qHTS | Atrial natriuretic peptide receptor 1 (Homo sapiens), P16066 | HEK293 hNpr1 GloSensor cGMP, ANP-stimulated luminescence | Potency, µM (doses to about 46.3 µM), hits mostly inhibitors | actives 1.6% (n = 76,000) | AID 1347048, 2019; calls by dose curve; note: nearly all actives have a fitted effect of over 60% in size
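Compound pre-incubated 30 min at room temperature on GloSensor-loaded HEK293 cells stably carrying hNpr1 and the pGS-40F cGMP biosensor. Stimulation uses hNppA at 0.1 nM final; luminescence is taken at baseline and 20 min post-agonist.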
FLuc inh: Firefly luciferase inhibition profiling of diverse chemical library using quantitative high-throughput screening | Luciferin 4-monooxygenase (Photinus pyralis), P08659 | purified P. pyralis luciferase, luminescence, biochemical | Potency, µM (highest dose often 115 µM), most hits filed as inhibitors | actives 2.5% (n = 76,000); note: nearly all actives have a fitted effect of over 65% in size
Target sequence (P08659 whole entry, looked up): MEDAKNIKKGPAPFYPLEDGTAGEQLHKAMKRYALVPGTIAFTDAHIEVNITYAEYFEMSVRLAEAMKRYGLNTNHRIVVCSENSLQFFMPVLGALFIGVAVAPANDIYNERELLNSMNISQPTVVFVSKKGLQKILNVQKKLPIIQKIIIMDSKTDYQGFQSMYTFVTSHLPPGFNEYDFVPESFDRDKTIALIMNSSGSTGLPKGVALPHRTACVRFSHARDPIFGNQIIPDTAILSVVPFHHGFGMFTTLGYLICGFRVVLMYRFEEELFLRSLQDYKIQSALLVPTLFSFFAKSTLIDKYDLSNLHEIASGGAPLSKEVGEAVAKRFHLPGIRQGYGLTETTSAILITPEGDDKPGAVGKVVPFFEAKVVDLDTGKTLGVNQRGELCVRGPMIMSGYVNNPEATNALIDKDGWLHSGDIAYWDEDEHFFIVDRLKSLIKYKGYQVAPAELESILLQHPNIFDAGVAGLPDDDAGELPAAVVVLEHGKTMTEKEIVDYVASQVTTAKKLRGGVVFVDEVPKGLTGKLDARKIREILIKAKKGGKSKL
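Biochemical qHTS: compound (6-point titration) added to 10uM D-luciferin plus 10uM ATP in Tris acetate pH 7.5 buffer with Mg, Tween-20 and BSA, then purified enzyme at 10nM; light output imaged.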
GPT2 inhibitor: Primary qHTS assay for inhibitors of Glutamate pyruvate transaminase 2 (GPT2); Potency, µM (titrated, usually from 57.7 µM), hits mostly inhibitors; actives 0.25% (n = 100,000); Alanine aminotransferase 2 (Homo sapiens), Q8TD30; Recombinant GPT2, coupled pyruvate oxidase/HRP Amplex Red fluorescence; AID 1671188, 2021; note: nearly all actives have a fitted effect of over 60% in size
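Fluorescence read-out: pyruvate from GPT2 turnover coupled to pyruvate oxidase, HRP and Amplex Red (0.2mM ThPP, 0.2U/mL PO and HRP, 50uM Amplex final). Substrates 250uM a-KG, 2mM L-alanine; enzyme 10ng/uL; 30 min RT.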
3T3 cytotox: Cytotoxic Profiling in NIH 3T3 Cell Line of Diverse Libraries Using Quantitative High-Throughput Screening; NIH 3T3 viability, CellTiter-Glo ATP luminescence, 48-72 h; Potency, µM (highest dose often 96.7 µM), most hits filed as inhibitors; actives 4.3% (n = 94,000); note: nearly all actives have a fitted effect of over 55% in size
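Cytotoxicity is measured as loss of cellular ATP: NIH 3T3 cells (400/well) are exposed to compound for 48 or 72 hr at 37 °C, then CellTiter-Glo luminescence is imaged after 10 min at room temperature.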
A number is an active result; ! = not active in a repeat. Unless noted, calls come from the whole dose curve; as a rule, active = well fitted curve in the direction sought with a large enough effect; inconclusive = small, poorly fitted or top-dose-only effect, or another doubt; inactive = no such curve, though single readings can be large; an effect the other way counts as inactive or inconclusive.

Results for Cc1oc(C(O)c2ccccc2)nc1C(=O)Nc1ccc2[nH]ccc2c1 (centres undefined) ?
HEK293 tox: 100µM; NPR1 antag: inactive; FLuc inh: 50µM; GPT2 inhibitor: inactive; 3T3 cytotox: inconclusive

Results for O=C(c1cccc(F)c1)N1CCC2(CC1)N=C(c1ccc(Br)cc1)NO2 ?
HEK293 tox: inconclusive; NPR1 antag: inconclusive; FLuc inh: inactive; GPT2 inhibitor: inactive; 3T3 cytotox: inconclusive

Results for C[C@@H](NS(C)(=O)=O)c1onc(-c2ccccc2)c1C(=O)O ?
HEK293 tox: inactive; NPR1 antag: inactive; FLuc inh: inactive; GPT2 inhibitor: inconclusive; 3T3 cytotox: inactive

What do the screens show for `COc1cccc(OC)c1C(=O)N1C(C(=O)NCc2cccc(F)c2)COC12CCCCC2` (centres undefined)?
HEK293 tox: inactive; NPR1 antag: inactive; FLuc inh: inactive; GPT2 inhibitor: inactive; 3T3 cytotox: inactive

Results for COc1ccc(CN2C[C@H](O)C[C@H]2c2nc(-c3cccc(C)c3)no2)c2ccccc12 ?
HEK293 tox: 100µM; NPR1 antag: inactive; FLuc inh: 20µM; GPT2 inhibitor: inactive; 3T3 cytotox: 79.4µM

What do the screens show for `CC(C)CC(=O)NC1CCCc2c1[nH]c1ccc(Cl)cc21` (centres undefined)?
HEK293 tox: inconclusive; NPR1 antag: inactive; FLuc inh: inactive; GPT2 inhibitor: inactive; 3T3 cytotox: 20µM

Results for Cc1ccc(C(=O)N(C)CC2CCOCC2)cc1 ?
HEK293 tox: inactive; NPR1 antag: inactive; FLuc inh: inactive; GPT2 inhibitor: inactive; 3T3 cytotox: inactive

How did CC1CCN(C(=O)c2ccccc2OCC2CCCN(C(=O)C3CC3)C2)CC1 (centres undefined) do in these assays?
HEK293 tox: inconclusive; GPT2 inhibitor: inactive; 3T3 cytotox: inconclusive

Results for CNC(=O)c1cccc(-c2cnc3[nH]cc(CC(=O)NCC(C)C)c3c2)c1 ?
HEK293 tox: inconclusive; NPR1 antag: inactive; FLuc inh: inactive; GPT2 inhibitor: inactive; 3T3 cytotox: 35.5µM

Results for CC1=C[C@@H](CN2CCN(c3ccccn3)CC2)[C@H](C(C)C)C[C@H]1Cc1nnc(-c2ccc(C)cc2)o1 ?
HEK293 tox: inconclusive; NPR1 antag: inactive; FLuc inh: inactive; GPT2 inhibitor: inconclusive; 3T3 cytotox: inconclusive

Results for COc1cccc(-c2cc3c(=O)n(CCNC(=O)Cc4cccs4)ccn3n2)c1 ?
HEK293 tox: inconclusive; NPR1 antag: inactive; FLuc inh: 16µM; GPT2 inhibitor: inactive; 3T3 cytotox: inactive

Results for CC(N)(Cc1ccc(O)c(O)c1)C(=O)O (centres undefined) ?
GPT2 inhibitor: 8.9µM

What do the screens show for `O=C(NCc1ccc(F)cc1)NC1CCc2nn(CC3CC3)c(=O)n2CC1` (centres undefined)?
HEK293 tox: inactive; GPT2 inhibitor: inactive; 3T3 cytotox: inactive

What do the screens show for `CN(C(=O)[C@@H]1C[C@@H](c2ccc(F)cc2)N([S+](=O)([O-])c2ccccc2)C1)c1ccccc1`?
HEK293 tox: inconclusive; NPR1 antag: inactive; FLuc inh: inactive; GPT2 inhibitor: inactive; 3T3 cytotox: 35µM

What do the screens show for `O=C(CCc1ccc(O)cc1)c1c(O)cc(O)cc1O`?
GPT2 inhibitor: 6.9µM!

What do the screens show for `COc1ccc(-c2noc(Nc3cc(C)cc(C)c3)n2)cc1`?
HEK293 tox: inconclusive; NPR1 antag: inactive; FLuc inh: inconclusive; GPT2 inhibitor: inactive; 3T3 cytotox: inconclusive

Results for N#Cc1cccc(-c2c(C(=O)NCc3ccccc3F)nc3sccn23)c1 ?
HEK293 tox: inactive; GPT2 inhibitor: inactive; 3T3 cytotox: inactive

Results for O=C(Nc1ccccc1)N1CC(Oc2cccc(-c3nc(-c4ccccc4)no3)c2)C1 ?
HEK293 tox: inconclusive; NPR1 antag: inactive; FLuc inh: inconclusive; GPT2 inhibitor: inactive; 3T3 cytotox: inconclusive

How did O=C(c1ccc(Cl)cc1)N1CCOCC2(C1)CN([S+](=O)([O-])c1ccccc1)C2 do in these assays?
HEK293 tox: inconclusive; NPR1 antag: inactive; FLuc inh: inactive; GPT2 inhibitor: inactive; 3T3 cytotox: 50µM

Results for CC(C)(C)c1ccc(CN2CC3(COCC2=O)CN(c2ccccc2)C3)cc1 ?
HEK293 tox: inconclusive; NPR1 antag: inactive; FLuc inh: inactive; GPT2 inhibitor: inactive; 3T3 cytotox: 79µM

What do the screens show for `COCC(=O)NC1CCCN(Cc2ccc(-c3cc(C)cc(C)c3)cc2)C1` (centres undefined)?
HEK293 tox: inconclusive; GPT2 inhibitor: inactive; 3T3 cytotox: inconclusive

What do the screens show for `C[C@H]1[C@@H]2[C@@H](O)C([C@H](C)C(=O)NC3CCCCC3)CC[C@@]2(C)CC[C@@H]1NC(=O)c1cncnc1` (some centres undefined)?
HEK293 tox: inactive; NPR1 antag: inactive; FLuc inh: inactive; GPT2 inhibitor: inactive; 3T3 cytotox: inactive

Results for O=C(NC1CCCC1)c1cc(-c2cccc(C(F)(F)F)c2)c2nncn2n1 ?
HEK293 tox: inactive; GPT2 inhibitor: inactive; 3T3 cytotox: inactive

Results for COc1ccc(Cn2c3c(c(=O)n2Cc2ccccc2)CCN(CC2CCOC2)C3)cc1 (centres undefined) ?
HEK293 tox: inactive; NPR1 antag: inactive; FLuc inh: inactive; GPT2 inhibitor: inactive; 3T3 cytotox: 28.2µM

Results for Cc1ccc(-c2noc([C@@H]3C[C@@H](O)CN3Cc3ncc[nH]3)n2)cc1F ?
HEK293 tox: inconclusive; NPR1 antag: inactive; FLuc inh: 25.1µM; GPT2 inhibitor: inactive; 3T3 cytotox: inconclusive

How did CCOc1cccc(CNC(=O)C2CCN(c3cc(C(F)(F)F)ncn3)CC2)c1 do in these assays?
HEK293 tox: inconclusive; NPR1 antag: inconclusive; FLuc inh: inactive; GPT2 inhibitor: inactive; 3T3 cytotox: inconclusive

How did CCOC(=O)CN1CCCC1c1ccc(C(=O)NCCn2ccnc2)s1 (centres undefined) do in these assays?
HEK293 tox: inactive; NPR1 antag: inactive; FLuc inh: inactive; GPT2 inhibitor: inconclusive; 3T3 cytotox: inactive

How did COc1ncccc1-c1cc2[nH]ccc2c(C(=O)NCc2c(C)cc(C)[nH]c2=O)n1 do in these assays?
HEK293 tox: inconclusive; NPR1 antag: inactive; FLuc inh: inactive; GPT2 inhibitor: inconclusive; 3T3 cytotox: 50µM

Results for CCOC(=O)c1cccc(NC(=O)c2ccc3c(c2)N(C)C2CCCCCN2C3=O)c1 (centres undefined) ?
HEK293 tox: 32µM; NPR1 antag: inactive; FLuc inh: inconclusive; GPT2 inhibitor: inactive; 3T3 cytotox: inconclusive

Results for Cc1ccc(NC(=O)CC2CCCN(c3cnn(CC4CC4)c(=O)c3)C2)cc1 (centres undefined) ?
HEK293 tox: inactive; NPR1 antag: inactive; FLuc inh: inactive; GPT2 inhibitor: inactive; 3T3 cytotox: inconclusive

What do the screens show for `Cc1ccc(Nc2ccnc(N3CCCC(C(=O)N4CCCC4)C3)n2)cc1` (centres undefined)?
HEK293 tox: inconclusive; GPT2 inhibitor: inactive; 3T3 cytotox: 28µM
